# Measured values published in ChEMBL document CHEMBL1961873, “Compounds: GSK PKIS; Assays: Nanosyn kinase panel” (2012).
# Columns and labels:
# [1] = target: Serine/threonine-protein kinase PAK 6 (Homo sapiens) (UniProt Q9NQU5); details: at 1 µM;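 further: values are mean percent inhibition of PAK6 kinase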
# [2] = system: Tyrosine-protein kinase ABL1 (Homo sapiens), P00519 [E255K]; details: at 0.1 µM
# [3] = system: Tyrosine-protein kinase ABL1 (Homo sapiens), P00519 [E255K]; details: at 1 µM
# [4] = system: Tyrosine-protein kinase ABL1 (Homo sapiens), P00519 [H396P]; details: at 0.1 µM
# [5] = system: Tyrosine-protein kinase ABL1 (Homo sapiens), P00519 [H396P]; details: at 1 µM
# [6] = system: Tyrosine-protein kinase ABL1 (Homo sapiens), P00519 [M351T]; details: at 0.1 µM
# [7] = system: Tyrosine-protein kinase ABL1 (Homo sapiens), P00519 [M351T]; details: at 1 µM
# [8] = system: Tyrosine-protein kinase ABL1 (Homo sapiens), P00519 [Q252H]; details: at 0.1 µM
# [9] = system: Tyrosine-protein kinase ABL1 (Homo sapiens), P00519 [Q252H]; details: at 1 µM
# [10] = system: Tyrosine-protein kinase ABL1 (Homo sapiens), P00519 [T315I]; details: at 0.1 µM
# Sequence of Serine/threonine-protein kinase PAK 6 (Homo sapiens) (Q9NQU5 whole entry, looked up): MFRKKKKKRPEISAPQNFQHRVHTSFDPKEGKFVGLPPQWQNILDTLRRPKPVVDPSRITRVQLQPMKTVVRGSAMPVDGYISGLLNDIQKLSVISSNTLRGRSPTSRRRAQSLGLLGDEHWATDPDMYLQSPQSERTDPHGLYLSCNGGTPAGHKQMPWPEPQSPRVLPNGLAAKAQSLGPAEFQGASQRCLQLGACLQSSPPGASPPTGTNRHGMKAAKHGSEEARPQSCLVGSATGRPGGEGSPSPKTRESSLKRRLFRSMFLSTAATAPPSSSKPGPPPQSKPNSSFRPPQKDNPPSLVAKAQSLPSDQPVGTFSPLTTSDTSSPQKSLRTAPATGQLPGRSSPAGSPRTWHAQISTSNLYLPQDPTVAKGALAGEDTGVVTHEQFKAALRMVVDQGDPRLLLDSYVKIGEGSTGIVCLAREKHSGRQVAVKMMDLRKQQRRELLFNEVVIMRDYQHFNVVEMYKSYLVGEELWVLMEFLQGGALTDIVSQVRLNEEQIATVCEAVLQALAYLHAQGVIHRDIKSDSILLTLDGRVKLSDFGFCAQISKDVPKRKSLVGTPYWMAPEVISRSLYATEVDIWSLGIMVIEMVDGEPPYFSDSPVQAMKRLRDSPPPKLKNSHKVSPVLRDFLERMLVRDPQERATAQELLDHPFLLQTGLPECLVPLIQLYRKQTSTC
SMILES,inhibition [1],inhibition [2],inhibition [3],inhibition [4],inhibition [5],inhibition [6],inhibition [7],inhibition [8],inhibition [9],inhibition [10]
Cc1nc(-c2ccccc2)n2nc(NCCCN3CCOCC3)ncc12,-7.1%,0.22%,2.36%,2.5%,4.26%,-1.13%,0.73%,3.04%,3.3%,2.3%
ON=C1CCc2cc(-c3nc(C4CCNCC4)[nH]c3-c3ccncc3)ccc21,0%,-0.03%,0.64%,0.53%,2.54%,0.36%,1.06%,1.13%,2.38%,1.29%
O=S(=O)(CCOCc1ccc(-c2ccc3ncnc(Nc4ccc(OCc5cccc(F)c5)c(Cl)c4)c3c2)o1)c1ccccc1,-7.47%,0.44%,-0.12%,0.4%,2.46%,1.57%,0.99%,3.02%,3.04%,-0.12%
Cc1ccc2c(-c3ccnc(Nc4cccc(C(F)(F)F)c4)n3)c(-c3ccccc3)nn2n1,-8.69%,3.52%,19.7%,11.3%,44.8%,24.1%,68.2%,24.2%,69.1%,6.16%
COc1cccc(-n2ncc3c(N/N=C/c4ccc(S(C)(=O)=O)cc4)ncnc32)c1,5.24%,79%,93.4%,85.2%,94.1%,84.9%,95.5%,87.2%,95%,49.4%
Cc1cc(-c2ccccn2)cc(C)c1/C=C/c1cncc(-c2nn[nH]n2)c1,-5.17%,-0.88%,3.22%,3.18%,8.77%,0.81%,5.63%,3.34%,9.01%,0.21%
CCCN1CCCC(c2ccc(Nc3nc(Nc4cc(F)ccc4C(N)=O)c4cc[nH]c4n3)c(OC)c2)C1 (stereo not given),-5.69%,3.9%,5.75%,5.07%,4.96%,1.54%,5.35%,4.96%,7.24%,4.52%
CCS(=O)(=O)c1ccc(OC)c(Nc2ncc(-c3cccc(OC)c3)o2)c1,2.64%,34%,81.1%,41.6%,85.4%,43.2%,86.1%,46.6%,86.5%,6.23%
OCc1ccc(-c2nc(-c3ccccn3)c(-c3ccc4c(c3)OCO4)[nH]2)cc1,5.51%,4%,3.72%,2.95%,3.25%,1.06%,2.45%,3.06%,3.19%,1.99%
CS(=O)(=O)CCNCc1nc(-c2ccc3ncnc(Nc4ccc(OCc5cccc(C(F)(F)F)c5)cc4)c3c2)cs1,-5.71%,0.56%,1.8%,2.03%,2.31%,1.36%,1.22%,1.8%,1.75%,0.33%
COC(=O)Nc1nc2cc(Oc3ccc(NC(=O)Nc4cccc(Br)c4)cc3)ccc2[nH]1,-4.46%,4.52%,5.09%,16.4%,35%,42.6%,54.6%,39.7%,57.8%,30.1%
NC(=O)c1sc(-n2cnc3ccccc32)cc1OCc1ccccc1Br,-4.72%,2.67%,4%,4.21%,6.63%,0.66%,3.16%,3.16%,4.86%,3.2%
NS(=O)(=O)c1cccc(-c2cc3ccncc3cc2OCc2ccccc2)c1,-4%,1.9%,4.18%,4.37%,9.55%,3.86%,8.19%,3.13%,6.44%,3.3%
CCOc1nccc2c1nc(-c1nonc1N)n2CC,12.4%,1.66%,3.45%,1.16%,6.55%,1.78%,5.68%,2.67%,6.45%,1.75%
NS(=O)(=O)c1ccc(Nc2cc(-c3cccc(O)c3)n[nH]2)cc1,-5.13%,4.46%,7.4%,5.03%,5.99%,4.35%,4.29%,5.44%,5.74%,4.08%
COc1ccc(-c2nn3ncccc3c2-c2ccnc(Nc3cccc(C(F)(F)F)c3)n2)cc1,-2.65%,1.06%,3.04%,3.97%,7.02%,2.28%,27%,2.67%,17.5%,2.45%
CS(=O)(=O)Nc1cccc(-c2ccc3c(NC(=O)C4CC4)n[nH]c3c2)c1,-4.78%,1.67%,7%,2.46%,16.8%,3.14%,16%,0.49%,7.01%,3.71%

SMILES,inhibition [1],inhibition [2],inhibition [3],inhibition [4],inhibition [5],inhibition [6],inhibition [7],inhibition [8],inhibition [9],inhibition [10]
Nc1nccc(C#Cc2cncnc2Nc2ccc(OCc3cccc(F)c3)c(Cl)c2)n1,1.07%,3.67%,3.58%,3.32%,2.76%,1.11%,0.59%,2.18%,0.52%,2.46%
COc1cccc(-n2nc(C)c3c(N/N=C(\C)c4ccncc4)ncnc32)c1,-5.25%,1.05%,1.53%,0.51%,4.07%,-0.39%,4.06%,0.65%,3.19%,-2.26%
C[C@@H](Oc1cc(-n2cnc3ccc(OCC4CCN(C)CC4)cc32)sc1C(N)=O)c1ccccc1C(F)(F)F,-0.65%,-1.19%,0.71%,-1.32%,1.14%,0.4%,2.58%,-0.85%,1.8%,0.36%
CCn1c(-c2nonc2N)nc2c(C#CC(C)(C)O)nc(OCCNC)cc21,1.16%,2.13%,2.96%,3.72%,4.85%,1.62%,3.61%,3.81%,4.6%,1.77%
Cc1ccc2c(-c3ccnc(Nc4ccc5c(c4)OCCO5)n3)c(-c3ccc(C(F)(F)F)cc3)nn2n1,10.7%,2.27%,3.32%,2.14%,3.45%,0.52%,3.13%,1.51%,4.16%,0.69%
COc1cc2ncnc(Nc3ccc4c(cnn4Cc4ccccc4)c3)c2cc1OC,-6%,2.21%,2.28%,2.93%,6.16%,0.94%,3.26%,2.63%,7.1%,2.91%
Cc1cc(O)cc(C)c1/C=C/c1cncc(C(=O)N(C)C)c1,-3.14%,2.42%,5.44%,4.36%,8.17%,3.42%,7.17%,4.29%,8.87%,2.58%
O=C(Nc1ccc(Oc2ccc3[nH]c(NC(=O)c4ccco4)nc3c2)cc1)Nc1cc(C(F)(F)F)ccc1F,6.45%,15.2%,67.1%,60.1%,92%,72.4%,93.2%,68.6%,91.6%,76.3%
c1ccc(Nc2ncc(-c3ccccc3)o2)cc1,-5.22%,2.44%,8.33%,6.74%,20.6%,1.76%,17.6%,5.59%,13.7%,-0.57%
NS(=O)(=O)c1cccc(Nc2cc(-c3ccc(F)cc3)n[nH]2)c1,13%,1.07%,8.03%,5.72%,15.4%,2.42%,19.8%,4.73%,18.2%,1.49%
Oc1cccc(-c2nc(-c3ccccc3)[nH]c2-c2ccncc2)c1,2.02%,6.54%,26.7%,9.87%,36.6%,8.39%,31.3%,7.9%,27%,3.52%
CN(c1ccc(NC(=O)Nc2ccc(OC(F)(F)F)cc2)cc1)c1ccnc(Nc2cccc(S(N)(=O)=O)c2)n1,-2%,17.2%,65.3%,47.6%,86.9%,64.9%,91.2%,65.8%,90.2%,48.7%
NS(=O)(=O)c1ccc(N/N=C2\C(=O)Nc3ccc(Cl)cc32)cc1,7.73%,-0.63%,5.98%,3.92%,12.9%,1.55%,12.6%,2.4%,9.91%,0.91%
CN(C)c1cc2c(Nc3ccc4c(cnn4Cc4ccccc4)c3)ncnc2cn1,-3.27%,1.1%,1.85%,0.57%,0.96%,-0.53%,1.01%,0.79%,3.55%,-1.13%
CN(C)C(=O)O[C@@H]1CN[C@@H](C#Cc2cc3ncnc(Nc4ccc(OCc5cccc(F)c5)c(Cl)c4)c3s2)C1,-6.9%,-0.68%,2.16%,-0.68%,-1.23%,-1.17%,0.01%,2.52%,2.17%,-0.5%
[O-][S+]1CCN(Cc2ccc(-c3ccc4ncnc(Nc5ccc(OCc6ccccc6)c(Cl)c5)c4c3)o2)CC1,-2.46%,1.62%,1.35%,1.53%,2.74%,0.68%,2.75%,2.06%,3.61%,0.16%
